The structures appear in SMILES notation.

Consider 17 compounds from PubChem BioAssay AID1508625 (Wald Lab, School of Medicine, Case Western Reserve …, 2021).

The assay can be described thus: small molecules boosting NK-mediated OVCAR3 lysis – imaging, primary NK cells, calcein-AM imaging, primary screen (AID 1508625).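 Further: compound given to NK cells 16 h before adding targets at 1.5 to 1 ratio.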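 On z-score: more negative robust z means stronger NK killing of tumor cells.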 Particulars: OVCAR3 lysis by primary NK cells, at 5 µM; z-score: measured here: robust Z-score, single-point normalisation.

For `CC(C)Oc1ccc(CNC2CCOC(C)(C)C2)cc1` (centres undefined), the corrected activity, negative = more killing is -3.04% and the z-score was -1.2.

As to `Cn1c(SCC(=O)Nc2cccc3ccccc23)nc2c([nH]c3ccccc32)c1=O`, the corrected activity, negative = more killing is -9.34% and the z-score was -2.32.

As for `CC1(C)COC(c2ccccc2)=N1`, the corrected activity, negative = more killing was -5.76% and the z-score is -1.78.

Turning to `CC(=O)Oc1ccc(-c2nc3ccc(OC(C)=O)cc3c(=O)o2)cc1`, the corrected activity, negative = more killing is -3.33% and the z-score is -1.44.

Take `Cc1ccc2nc(-c3ccc(Cl)c(NC(=O)Cc4ccccc4)c3)oc2c1`: the corrected activity, negative = more killing is -3.3% and the z-score is -1.77.

`O=C(O)CN1C(=O)c2ccc(C(=O)O)cc2C1=O`: the corrected activity, negative = more killing was -5.22% and the z-score was -1.62.

Turning to `COc1ccc(NC(=O)c2coc(=O)c3ccccc23)cc1Cl`, the corrected activity, negative = more killing was -3.91% and the z-score is -1.24.

Consider `O=C(Nc1cccc(-c2nc3ccccc3o2)c1)C1CCCCC1`, for which the corrected activity, negative = more killing was -2.15% and the z-score is -0.667.

Take `CCc1ccc(-n2c(C)nc3cc(C(=O)NCc4cccnc4)ccc32)cc1`: the corrected activity, negative = more killing is -5.32% and the z-score is -1.43.

As to `O=C(CCCC(=O)Nc1cccc(Cl)c1)Nc1cccc(Cl)c1`, the corrected activity, negative = more killing is -2.22% and the z-score was -0.828.

With `Cc1ccc(S(=O)(=O)n2nc(OC(=O)c3ccc(C)c(C)c3)cc2N)cc1`, the corrected activity, negative = more killing was -5.25% and the z-score is -1.67.

As for `COCCNC(=O)c1ccc2snnc2c1`, the corrected activity, negative = more killing is -3.88% and the z-score was -1.16.

Take `COc1ccc(-n2c(=S)[nH]c3cc(C(=O)NCc4ccc(Cl)cc4)ccc3c2=O)cc1`: the corrected activity, negative = more killing is -2.4% and the z-score was -0.763.

For `CCOC(=O)C(C)Sc1nc2c([nH]c3ccccc32)c(=O)n1C` (centres undefined), the corrected activity, negative = more killing was -3.61% and the z-score was -0.899.

In the case of `Cc1c(N=Cc2c[nH]c3ccccc23)cccc1[N+](=O)[O-]`, the corrected activity, negative = more killing is -2.05% and the z-score was -0.872.

As for `CCC(Oc1ccccc1)C(=O)N1CCC(C(N)=O)CC1` (centres undefined), the corrected activity, negative = more killing was -2.95% and the z-score was -1.64.

With `CC1=NNC(=O)C1CCC(=O)NN=Cc1ccncc1` (centres undefined), the corrected activity, negative = more killing was -4.86% and the z-score is -2.12.
